Holding throughout (conditions): concentration: 10 µM; 24 h
Experiment [1] has as its system HCC1569. Description: cell number relative to DMSO (% of DMSO); higher = more cells (less growth inhibition / toxicity). The gist of the method:
(§1)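 In 384-well plates holding 800 HCC1569 or TDF cells per well in RPMI with 10% FBS, compounds were tested at 10 µM for 24 h at 37 °C in triplicate. Fixation used 3.7% formaldehyde. Staining used a rabbit anti-H1.0 antibody with an AlexaFluor 647 secondary, plus DAPI. Each value, H1.0 nuclear intensity or cell number, is a median of replicates shown as percent of the plate control, and HCC1569 values were smoothed for positional effects.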

For experiment [2], the system named is TDF. Described as above. Put shortly:
as §1

Experiment [3] deals with TDF. Description: H1.0 immunofluorescence intensity relative to DMSO (% of DMSO); higher = stronger H1.0 induction, active = 120 or more. Put shortly: as §1
Experiment [4] deals with HCC1569. In words: H1.0 immunofluorescence intensity relative to DMSO (% of DMSO); higher = stronger H1.0 induction, active = 140 or more. Put shortly: as §1

Each structure is given as a SMILES string. Values joined by “and” are separate entries in the source; they are usually repeats but may differ in a detail not shown here. Equal values may be shown once. ± gives the standard deviation of the averaged measurements.
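Throughout, for H1.0 immunofluorescence intensity relative to DMSO: TDF is a line of transformed human dermal fibroblasts of mesenchymal origin.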
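Throughout, for cell number relative to DMSO: TDF denotes transformed human dermal fibroblasts of mesenchymal origin.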

For `CCCCCCCCCCCC1N[C@H](C(=O)O)CS1` (stereo partly drawn) [(4R)-2-undecyl-1,3-thiazolidine-4-carboxylic acid], the cell number was 98.7 in experiment [1] and 105 in experiment [2]. The figures for the H1.0 immunofluorescence intensity in experiment [3] and in experiment [4] were 95.5 (inactive) and 96.9 (inactive), respectively.
Taken in the same sequence, the figures for `CN1CCN(C2Cc3ccccc3Sc3ccc(Cl)cc32)CC1.O=C(O)C=CC(=O)O` (centres undefined) were 82, 104, 105 (inactive) and 145 (active).
Taken in the same sequence, the figures for `CCCCCCCCCCCCCCCC(O)C(N)CO` (centres undefined) [Dihydrosphingosine] were 102, 94.5, 98.8 (inactive) and 106 (inactive).
Taken in the same sequence, the figures for `Cl.NC12CC3CC(CC(C3)C1)C2` [Amantadine hydrochloride] were 107, 109, 104 (inactive) and 98.4 (inactive).
As for `NC/C=C\C(=O)O` [cis-4-Aminocrotonic acid], the cell number in experiment [1] turned out to be 105; in experiment [2] it was 100. Also, the H1.0 immunofluorescence intensity in experiment [3] is 98.3 (inactive); in experiment [4], 88.1 (inactive).
Taken in the same sequence, the figures for `CCCCCCCCC=CCCCCCCCCCCCC(=O)O` [13(E)-Docosenoic acid] were 104, 108, 96 (inactive) and 101 (inactive).
Regarding `Cc1nc2c([nH]1)c(=O)n(C)c(=O)n2Cc1ccco1` [Furafylline], the cell number in experiment [1] was determined as 103 ± 5.7; in experiment [2] it was 107 ± 11. For the same compound, the H1.0 immunofluorescence intensity in experiment [3] is 94.5 (inactive); in experiment [4], 103 (inactive).
With `CCCNC(=O)NS(=O)(=O)c1ccc(Cl)cc1` [Chlorpropamide], the cell number in experiment [1] is 101; in experiment [2], 96.2. The figures for the H1.0 immunofluorescence intensity in experiment [3] and in experiment [4] were 93.2 (inactive) and 91.2 (inactive), respectively.
As to `CCn1c(=O)c2[nH]c(-c3ccccc3)nc2n(CC)c1=O` [1,3-Diethyl-8-phenylxanthine], the results for the cell number in experiment [1] and in experiment [2] were 98.9 and 103, respectively. Further, the H1.0 immunofluorescence intensity was 90.7 (inactive) in experiment [3] and 87.1 (inactive) in experiment [4].
Taken in the same sequence, the figures for `O=C(O)c1ccc2ccccc2c1O.OCc1cc(C(O)CNCCCCCCOCCCCc2ccccc2)ccc1O` (centres undefined) [Salmeterol xinafoate] were 100, 100, 97.5 (inactive) and 121 (inactive).
For the compound `NC(N)=NC(=O)c1nc(Cl)c(N)nc1N` [Amiloride], the cell number in experiment [1] was determined as 101; in experiment [2], 103. The H1.0 immunofluorescence intensity in experiment [3] is 97.3 (inactive); in experiment [4], 102 (inactive).
Taken in the same sequence, the figures for `O.O=P(O)(O)C(O)(Cn1ccnc1)P(=O)(O)O` were 99.2, 94, 94.5 (inactive) and 102 (inactive).
Consider `CCN1CCc2nc(N)oc2CC1.Cl.Cl` [B-HT 933 dihydrochloride], for which the cell number in experiment [1] is 99.5; in experiment [2] it was 104. In addition, the H1.0 immunofluorescence intensity is 97 (inactive) in experiment [3] and 87.2 (inactive) in experiment [4].
Taken in the same sequence, the figures for `CCCCN1CC(O)C(O)C(O)C1CO` (centres undefined) [Miglustat] were 100, 95.6, 97.2 (inactive) and 114 (inactive).
Taken in the same sequence, the figures for `CCCS(=O)c1ccc2nc(NC(=O)OC)[nH]c2c1` (centres undefined) [Ricobendazole] were 98.4, 81.6, 114 (inactive) and 109 (inactive).
Taken in the same sequence, the figures for `CC(C)C(CO)Nc1nc(Nc2cccc(Cl)c2)c2ncn(C(C)C)c2n1` (centres undefined) were 65.5, 60.6, 120 (inactive) and 174 (active).
Consider `COc1c(N2CC3CCCNC3C2)c(F)cc2c(=O)c(C(=O)O)cn(C3CC3)c12.Cl` (centres undefined) [Moxifloxacin.HCl], for which the cell number in experiment [1] is 101; in experiment [2], 122. Moreover, the H1.0 immunofluorescence intensity in experiment [3] was 96.7 (inactive); in experiment [4], 97.9 (inactive).
Taken in the same sequence, the figures for `Cl.c1ccc(C2CN3CCSC3=N2)cc1` (centres undefined) [Tetramisole hydrochloride] were 99.8, 114, 91.7 (inactive) and 105 (inactive).
Taken in the same sequence, the figures for `C[N+](C)(C)CC(O)CC(=O)[O-].Cl` (racemic) were 102, 120, 97.1 (inactive) and 90.1 (inactive).
Taken in the same sequence, the figures for `CC(=O)NCCc1c(Cc2ccccc2)[nH]c2ccccc12` [N-[2-(2-benzyl-1H-indol-3-yl)ethyl]acetamide] were 101, 92.4, 104 (inactive) and 98.9 (inactive).
As to `COC(=O)c1sccc1S(=O)(=O)Nc1ccc(Nc2ccccc2)cc1OC`, the cell number turned out to be 99.7 in experiment [1] and 92.5 in experiment [2]. For the same compound, the H1.0 immunofluorescence intensity in experiment [3] was 88.2 (inactive); in experiment [4], 112 (inactive).
Taken in the same sequence, the figures for `CC(C)(C)c1ccc(S(=O)(=O)NCc2ccc(C(=O)Nc3cccnc3)cc2)cc1` were 98.2, 108, 86.8 (inactive) and 107 (inactive).
Taken in the same sequence, the figures for `O=C(NC1CCNCC1)c1[nH]ncc1NC(=O)c1c(Cl)cccc1Cl` were 53.5, 31.9, 131 (active) and 117 (inactive).
Take `Cn1cc(C=C2C(=O)Nc3cccnc32)c2ccccc21`: the cell number in experiment [1] was 89.7 and 101; in experiment [2], 104 and 96. The H1.0 immunofluorescence intensity was 96 (inactive) and 95.3 (inactive) in experiment [3]; 161 (active) and 98.5 (inactive) in experiment [4].
For the compound `Cl.O=C1CC2(CCCC2)CC(=O)N1CCCCN1CCN(c2ncccn2)CC1` [Buspirone hydrochloride], the cell number in experiment [1] was determined as 97.6; in experiment [2], 96.8. For the same compound, the H1.0 immunofluorescence intensity in experiment [3] was 94.3 (inactive); in experiment [4], 97 (inactive).
Taken in the same sequence, the figures for `CC(C)Cc1ccc(C(C)C(=O)O)cc1` (stereo not drawn) [S(+)-Ibuprofen] were 103, 108, 96 (inactive) and 90.5 (inactive).

For the origin of these results see the supplement of paper PMC7156485.
